Screening data (PubChem)
Tau fibril ThT = blocks human tau fibril formation measured by thioflavin T; P10636; recombinant tau K18 P301L, heparin-induced fibrillization, ThT fluorescence; Potency, µM (highest dose often 57.4 µM), for inactives: top-dose activity, negative = inhibition, usual class: inhibitors; actives 2.1% (n = 270,000); AID 1460; further: potency means the concentration at half of the fitted maximal effect; nearly all actives have a fitted effect of over 55% in size
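Using a mix of unlabeled (15 uM) and Alexa 594-labeled (0.24 uM) tau K18 P301L, heparin-triggered fibrillization over 6 hr at 37 C was scored by ThT fluorescence.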
Tau FP inhib = blocks human tau fibril formation measured by polarization; K18 P301L tau heparin fibrillization, Alexa594 FP, 6 h; Potency, µM (doses to about 57.7 µM), inactives show at the highest dose activity, negative = inhibition, usual class: inhibitors; P10636; actives 0.39% (n = 280,000); further: potency means the concentration at half of the fitted maximal effect; nearly all actives have a fitted effect of over 55% in size
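K18 P301L tau (15 uM unlabeled/0.24 uM Alexa 594-labeled, final) + compound + heparin 20 uM final; 100 mM NaOAc pH 7; 6 hr 37 C; ThT 30 uM final added, 1 hr RT; FP ex 555/em 632 nm.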
Coupling enz = inhibits coupling enzyme system, counter-screen for aldolase hits; activity change, negative = inhibition, % at 58.2 µM, hits read low; actives 0.67% (n = 290,000); coupling enzyme system counterscreen, AmpLite Red fluorescence; in the data active means activity change below about -30%
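Final compound at 57.5 uM, incubated 10 min at RT with coupling enzyme reagent (glyceraldehyde-3-phosphate), then 20 min with substrate and AmpLite Red detection. Fluorescence read at 525/598 nm; tests interference with the coupling assay, not aldolase inhibition.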
Tau fluor counter = counter-screen for tau fibril formation inhibitors. AID 1463. tau K18 P301L Alexa594 fluorescence, heparin fibrillization. actives 0.93% (n = 280,000). Potency, µM (doses to about 57.7 µM), for the others: top-dose activity change, negative = decrease; further: potency means the concentration at half of the fitted maximal effect; nearly all actives have a fitted effect of over 55% in size
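Human tau K18 P301L (15 uM unlabeled, 0.24 uM Alexa 594-labeled) in 100 mM sodium acetate pH 7 with 20 uM heparin, 6 hr at 37 C. ThT 30 uM added, 1 hr ambient; Alexa 594 FP and total fluorescence read at 555/632 nm.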
USP1 inh = USP1/UAF1 (human) deubiquitinase inhibition; recombinant USP1/UAF1, Ub-Rhodamine cleavage fluorescence; actives 0.23% (n = 390,000); Potency, µM (highest dose often 57.1 µM), for inactives: at the top dose activity change, negative = inhibition, usual class: inhibitors; O94782; AID 743255; further: potency means the concentration at half of the fitted maximal effect; nearly all actives have a fitted effect of over 60% in size
Target sequence (O94782 whole entry, looked up): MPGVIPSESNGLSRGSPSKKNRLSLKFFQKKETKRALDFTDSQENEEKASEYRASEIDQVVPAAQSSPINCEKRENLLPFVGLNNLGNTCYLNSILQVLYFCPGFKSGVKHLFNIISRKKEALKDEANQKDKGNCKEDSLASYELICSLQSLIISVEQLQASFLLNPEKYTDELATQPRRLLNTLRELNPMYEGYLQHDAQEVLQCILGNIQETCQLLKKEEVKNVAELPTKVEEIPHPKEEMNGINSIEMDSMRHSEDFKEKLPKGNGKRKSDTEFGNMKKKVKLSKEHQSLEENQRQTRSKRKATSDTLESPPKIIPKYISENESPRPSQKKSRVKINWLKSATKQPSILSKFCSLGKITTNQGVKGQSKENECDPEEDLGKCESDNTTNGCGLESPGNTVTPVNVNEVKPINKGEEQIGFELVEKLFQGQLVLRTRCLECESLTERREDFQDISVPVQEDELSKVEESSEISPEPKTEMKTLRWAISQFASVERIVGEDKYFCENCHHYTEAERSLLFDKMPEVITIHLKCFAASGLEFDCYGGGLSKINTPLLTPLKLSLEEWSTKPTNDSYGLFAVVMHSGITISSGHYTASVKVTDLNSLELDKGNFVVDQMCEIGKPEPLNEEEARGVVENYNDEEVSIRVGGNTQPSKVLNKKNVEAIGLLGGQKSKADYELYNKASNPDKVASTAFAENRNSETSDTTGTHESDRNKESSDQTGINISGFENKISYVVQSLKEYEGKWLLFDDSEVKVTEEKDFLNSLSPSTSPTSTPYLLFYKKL
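Step one: compound is pinned into 1nM USP1/UAF1 in HEPES pH 7.8 buffer with TCEP. Step two: 15 min room-temperature incubation. Step three: Ub-Rho (150nM final) starts cleavage, tracked by fluorescence over six one-minute reads.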
Numbers without * were called inactive; u = inconclusive; x = not tested or not shown; [ ] = dose if it differs, or a comment. The list is not random: actives were taken first. Their share in the collection is about 2.3%. Unless noted, the call rests on the fitted dose curve; in most records, active means well fitted curve in the direction sought with a large enough effect; inconclusive means small, poorly fitted or top-dose-only effect, or another doubt; inactive means no such curve, though single readings can be large; an effect the other way counts as inactive or inconclusive. On the % scale 0 is the no-effect control and ±100 the full control effect.

SMILES | Tau fibril ThT | Tau FP inhib | Coupling enz | Tau fluor counter | USP1 inh
CC1=Nc2ccccc2/C1=C/c1c(C)[nH]c2ccccc12 | x | x | x | x | -1%
CCN(CC)S(=O)(=O)c1cccc(C(=O)N/N=C/c2cccc(O)c2O)c1 | 12% | 7% | -52* | 14% | 3%
CCOc1cccc(=O)c2c(C)n(C)c(C)c12 | 16µM* | -14% | -9 | -15% | -15%
CCCNC(=O)Nc1cc(OCC)c(N2CCOCC2)cc1OCC | -4% | -7% | -53* | -12% | -11%
Clc1ccc(Nc2ncnc3c2cnn3-c2ccccc2)cc1 | u | u | -9 | u | u
CCC(=O)NC1=C(NC(C)c2ccccc2)C(=O)c2ccccc2C1=O (stereo not drawn) | u | 2% | -46* | -11% | -22%
COc1cc(C=C2C(=O)c3ccccc3C2=O)cc(OC)c1OC | 14µM* | -4% | 3 | -28% | -12%
CCOC(=O)c1ccc(NC(=S)N2CCSC2c2ccc(Cl)cc2)cc1 (stereo not drawn) | -10% | u | 1 | u | -9%
CCC(=O)Nc1ccc2c(c1)C(=O)c1ccccc1C2=O | u | 1% | 0 | -19% | -7%
CN(C)c1ccc(/C=C/c2ccc3ccccc3[n+]2C)cc1 | 0.56µM* | 11% | -5 | 0.5µM*[fluorescent] | -16%
C/C(=N\NC(=O)c1ccc(O)cc1)c1ccc2c(c1)Nc1ccccc1S2 | 4.5µM* | -8% | -1 | 11µM*[quencher] | -13%
C#CCN(Cc1ccco1)C(=O)c1cc(COc2ccc(F)cc2Cl)on1 | 13µM* | -3%[2.34 µM] | 1 | -64% | -20%
COc1ccccc1NC(=O)C1=C(C)Nc2nc(SCc3ccccc3)nn2C1c1cccnc1 (stereo not drawn) | -12% | -5% | x | -24% | -13%
COc1ccc(CC(=O)Nc2ccc3nc(Nc4ccc(OC)cc4)cc(C)c3c2)cc1 | u | 2% | x | 3.5µM*[quencher] | -27%
O=C1NC(c2ccccc2)=C(c2ccc3ccccc3n2)C(c2ccncc2)N1 (stereo not drawn) | 11µM* | -16% | -1 | u | -22%
Cc1cc2ccccc2n2c(SCC(=O)Nc3cccc(C(F)(F)F)c3)nnc12 | 4% | u | x | 0% | u
C[C@@](N)(Cc1ccc(O)cc1)C(=O)O | u | -13% | 2 | u | x
COc1ccc(CCNC(=O)C2(c3cccs3)CCOCC2)cc1 | 0% | -1% | x | 3% | 5%
CC1=[N+](C)c2c(ccc3cccnc23)C1(C)C | 7.1µM* | u | -58* | 7.1µM*[fluorescent] | -16%
N#Cc1cc2ccc(N3CCOCC3)cc2cc1C#N | u | -13% | -43* | -13% | -7%
COc1ccc(C)cc1NC(=O)CSc1ncc2c(n1)-c1ccc(Cl)cc1N(Cc1ccccc1)S2(=O)=O | 4% | -7% | x | -9% | -5%
CCOc1cc(C(=O)NCCc2csc3nc(-c4ccccc4F)nn23)cc(OCC)c1OCC | -2% | -2% | x | -12% | -3%
COCc1cc(O)c(O)c(O)c1-c1c(COC)cc(O)c(O)c1O | 3.2µM* | 6.3µM* | -49* | u | x
Clc1ccc(-c2ccc(C=Nc3ccc(N4CCOCC4)cc3)o2)c(Cl)c1 | u | -1% | -18 | -1% | -25%
COc1cccc(NC(=O)Cn2c(=O)n(Cc3nc(-c4ccccc4)no3)c(=O)c3ccccc32)c1 | 18% | u | x | -26% | 9%
SMILES | Tau fibril ThT | Tau FP inhib | Coupling enz | Tau fluor counter | USP1 inh
CCC(=O)Nc1ccc(Br)c(Cl)c1 | -7% | -10% | 0 | -8% | -5%
N#CC(C#N)=C1C=C2C=C(N3CCOCC3)CCC2CC1 (stereo not drawn) | u | 5% | -1 | -3% | 4µM*
O=C(Nc1nc2c(s1)CN(Cc1ccccc1)CC2)C1CCC1 | u | -15% | -4 | -11% | -24%
Cc1ccc(NC(=O)CCCN2C(=O)/C(=C/C=C/c3ccccc3)SC2=S)cc1 | u | 1% | 0 | -5% | -17%
Cc1ncc(CO)c(/C=N/NC(=S)Nc2ccc(Cl)c(Cl)c2)c1O | u | -3% | -3 | 25µM*[quencher] | -13%
C=CCNc1sc(C(=O)c2cccs2)c(N)c1C#N | -5% | 0% | 3 | -6% | -8%
COc1ccccc1NS(=O)(=O)c1cc(NC(=O)c2ccc(Cl)nc2)ccc1Cl | 15% | 25µM* | -3 | 22µM*[quencher] | -27%
CC1=Nc2ccccc2/C1=C/c1nc(-c2ccc(C)s2)oc1O | 2.8µM* | 4% | 0 | 5µM*[quencher] | 14%
C=CCOC(=O)C1=C(C)N=c2s/c(=C3\C(=O)N(CC(=O)O)c4ccccc43)c(=O)n2C1c1ccc(OC)cc1 (stereo not drawn) | 4µM* | u | 5 | -11% | -15%
O=C1C([N+](=O)[O-])=C(O)c2cccc3cccc1c23 | x | x | -51* | x | x
Cc1ccccc1Nc1c(-c2c(F)cccc2Cl)nc2ccc(Br)cn12 | -6% | -5% | x | -9% | -7%
COc1ccc(-c2nc(Cn3c(=O)cc(-c4ccccc4)c4c(C)nn(C)c43)c(C)o2)cc1OC | -6% | -10% | x | -5% | -8%
COc1ccc(Nc2cc(C(=O)NCCCN3CCN(c4ccc(OC)cc4)CC3)c3ccccc3n2)cc1 | 14µM* | -2% | x | 4µM*[quencher] | u
O=C(Nc1ccc(N2CCCC2)cc1)c1ccc(Br)o1 | 8.9µM* | 8% | -5 | u | -8%
COc1ccc(C(=O)Nc2ccc(Cl)c(S(=O)(=O)Nc3ccccc3OC)c2)cc1 | 7% | u | -2 | u | -16%
CCOc1cc(N2CCOCC2)c(OCC)cc1NC(=O)c1ccc2ccccc2n1 | 25µM* | 12% | -9 | u | -5%
CC(=O)OC1CC(OC(C)=O)[C@]2(C)C(CC(O)[C@]3(C)C2CC[C@@]2(C)C(c4ccoc4)OC(=O)C4O[C@]432)C1(C)C (stereo partly drawn) | -20% | 3% | -3 | -17% | x
CCOC(=O)N1CC=C2C(C#N)=C(N)C(C#N)(C#N)[C@H](c3ccccc3OCC)[C@H]2C1 | -10% | 0% | 2 | 1% | -24%
O=C(NNC(=S)Nc1ccc(F)cc1)c1cccc([N+](=O)[O-])c1 | u | 5% | 3 | -18% | -10%
Cc1ccc(-n2c(N)c(C(=O)N3CCN(C)CC3)sc2=S)cc1 | u | u | -34* | -11% | -16%
COc1cccc(NS(=O)(=O)c2ccc3[nH]cc(C(=O)NC(C)c4ccccc4)c(=O)c3c2)c1 (stereo not drawn) | 11% | 7.9µM* | x | u | u
O=S(=O)(Nc1cccc(-c2ccc(N3CCCCC3)nn2)c1)c1cccc(F)c1 | -16% | -2% | x | u | -24%
Cc1nc(N2C(=O)c3oc4ccccc4c(=O)c3C2c2cccc(OCCC(C)C)c2)sc1C (stereo not drawn) | 0% | 6% | x | -5% | 8%
CCOc1ccc(NC(=O)C(c2ccccn2)N(C(=O)CCl)c2ccc(OCC)cc2)cc1 (stereo not drawn) | 10µM* | u | -17 | u | -5%
